About 79,000 compounds went through this panel and 15% of them were active in at least one assay; those are over-represented in the sample as a whole. Calls of active or inactive are those of the source. Cut-off read from the data, not from the text of the source: active = growth inhibition above about 70%; inactive = the rest.
How the values were obtained:
[1] = NCI Yeast Anticancer Drug Screen. Data for the rad50EPP+ strain (AID 151);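 note: 0% = growth of vehicle-treated control cultures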; details: S. cerevisiae rad50 mutant strain, stronger effect = higher value
Summary of the method: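 rad50EPP+ yeast treated with test compounds. Readout: growth vs vehicle control.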

[2] = NCI Yeast Anticancer Drug Screen. Data for the mgt1 strain (AID 153); details: S. cerevisiae mgt1 mutant growth inhibition, stronger effect = higher value
Summary of the method: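 Growth inhibition relative to vehicle controls was scored for the mgt1 yeast strain after compound exposure.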

[3] = NCI Yeast Anticancer Drug Screen. Data for the rad50 strain (AID 155);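 note: 0% = growth of vehicle-only cultures of the same strain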; details: S. cerevisiae rad50 strain growth inhibition, stronger effect = higher value
Summary of the method: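 Cells are treated with compound, grown, and their growth is then scored against vehicle-only cultures of the same repair-deficient yeast strain.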

[4] = NCI Yeast Anticancer Drug Screen. Data for the mec2-1 strain (AID 157); details: S. cerevisiae mec2-1 strain, stronger effect = higher value
Summary of the method: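 Growth inhibition is read against vehicle-treated controls after compound exposure of the mec2-1 yeast strain, which is defective in DNA damage repair or cell cycle control.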

[5] = NCI Yeast Anticancer Drug Screen. Data for the rad14 strain (AID 159);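 note: 0% = growth of vehicle-treated control cultures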; details: S. cerevisiae rad14 strain growth inhibition, stronger effect = higher value
Summary of the method: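 Readout: yeast growth inhibition, referenced to vehicle-only cultures. Strain bears a defined alteration in DNA damage repair.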

[6] = NCI Yeast Anticancer Drug Screen. Data for the sgs1 mgt1 strain (AID 161);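 note: 0% = growth of cultures given vehicle only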; details: S. cerevisiae sgs1 mgt1 strain, stronger effect = higher value
Summary of the method: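 Yeast cells carrying a defined DNA-repair defect were exposed to test compounds. Growth inhibition was measured relative to vehicle-treated controls.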

[7] = NCI Yeast Anticancer Drug Screen. Data for the CLN2oe strain (AID 163);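 note: 0% = growth of vehicle-only control cultures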; details: S. cerevisiae CLN2oe strain, stronger effect = higher value
Summary of the method: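 Compound-treated yeast; growth vs vehicle ctrl = % inhibition. Genetically altered strain (cell-cycle control).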

[8] = NCI Yeast Anticancer Drug Screen. Data for the cln2 rad14 strain (AID 165);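 note: 0% = growth equal to vehicle treated cultures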; details: S. cerevisiae cln2 rad14 strain, stronger effect = higher value
Summary of the method: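 Growth inhibition, relative to vehicle-treated controls, is the read-out. The test organism is a yeast strain with defined genetic alterations, cln2 rad14.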

[9] = NCI Yeast Anticancer Drug Screen. Data for the bub3 strain (AID 167); details: S. cerevisiae bub3 mutant strain, stronger effect = higher value
Summary of the method: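 Part of a panel of yeast mutants defective in DNA damage repair or cell cycle regulation. Each strain is grown with compound, and inhibition is calculated relative to solvent-treated cultures.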

[10] = NCI Yeast Anticancer Drug Screen. Data for the mlh1 strain (AID 171);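 note: 0% = growth of vehicle-treated control cultures of the same strain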; details: S. cerevisiae mlh1 strain growth inhibition, stronger effect = higher value
Summary of the method: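 Compounds are applied to a genetically altered yeast strain, and its growth is compared with that of vehicle-treated cultures to give percent inhibition.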

[11] = NCI Yeast Anticancer Drug Screen. Data for the sgs1 strain (AID 173);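 note: 0% = growth of vehicle-only control cultures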; details: S. cerevisiae sgs1 mutant, stronger effect = higher value
Summary of the method: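 Compounds applied to genetically altered yeast; growth compared with vehicle-treated cultures to give % inhibition.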

[12] = NCI Yeast Anticancer Drug Screen. Data for the mlh1 rad18 strain (AID 175); details: S. cerevisiae mlh1 rad18 strain growth inhibition, stronger effect = higher value
Summary of the method: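 Cells of a genetically altered yeast strain, deficient in DNA damage repair, were treated with compound. Their growth was then compared with that of vehicle-treated cultures to give inhibition.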

[13] = NCI Yeast Anticancer Drug Screen. Data for the rad18 strain (AID 177); details: S. cerevisiae rad18 mutant growth inhibition, stronger effect = higher value
Summary of the method: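 Compounds are applied to a repair-deficient yeast strain, and growth is compared with that of vehicle-treated cultures to give percent inhibition.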

[14] = at 5.0 µM (retest, dose inferred, filed as 0.5)
[15] = at 50.0 µM (retest, dose inferred, filed as 5.0)

Measured: growth inhibition

O=C(O)/C=C\C(=O)NNc1ccc(Br)cc1
inactive: [1]; at 1.2 µM 14% | [2]; at 1.2 µM -1% | [2]; at 3.7 µM 32% | [3]; at 1.2 µM 8% | [3]; at 3.7 µM 53% | [3]; [14] 10% | [4]; at 1.2 µM 1% | [5]; at 1.2 µM 4% | [6]; [14] 31% | [7]; at 1.2 µM -6% | [8]; [14] 15% | [9]; at 1.2 µM 10% | [9]; at 3.7 µM 60% | [9]; [14] 3% | [10]; at 1.2 µM -2% | [11]; at 1.2 µM 4% | [11]; at 3.7 µM 66% | [12]; [14] 27% | [13]; at 1.2 µM -2%
active: [1]; at 3.7 µM 78% | [1]; at 11.0 µM 98% | [1]; at 33.0 µM 99% | [1]; at 100.0 µM 99% | [2]; at 11.0 µM 99% | [2]; at 33.0 µM 99% | [2]; at 100.0 µM 98% | [3]; at 11.0 µM 99% | [3]; at 33.0 µM 98% | [3]; [15] 97% | [3]; at 50.0 µM 98.3% | [3]; at 100.0 µM 99% | [4]; at 3.7 µM 90% | [4]; [14] 76% | [4]; at 11.0 µM 99% | [4]; at 33.0 µM 99% | [4]; [15] 99% | [4]; at 50.0 µM 98.2% | [4]; at 100.0 µM 99% | [5]; at 3.7 µM 99% | [5]; at 11.0 µM 99% | [5]; at 33.0 µM 99% | [5]; at 100.0 µM 99% | [6]; [15] 98% | [6]; at 50.0 µM 98.5% | [7]; at 3.7 µM 96% | [7]; at 11.0 µM 99% | [7]; at 33.0 µM 99% | [7]; at 100.0 µM 99% | [8]; [15] 97% | [8]; at 50.0 µM 97.3% | [9]; at 11.0 µM 99% | [9]; at 33.0 µM 99% | [9]; [15] 97% | [9]; at 50.0 µM 98.5% | [9]; at 100.0 µM 99% | [10]; at 3.7 µM 77% | [10]; at 11.0 µM 98% | [10]; at 33.0 µM 98% | [10]; at 100.0 µM 99% | [11]; at 11.0 µM 99% | [11]; at 33.0 µM 99% | [11]; at 100.0 µM 99% | [12]; [15] 98% | [12]; at 50.0 µM 98.3% | [13]; at 3.7 µM 95% | [13]; at 11.0 µM 98% | [13]; at 33.0 µM 98% | [13]; at 100.0 µM 98%

— PubChem BioAssay (NCI)
